The test relates to phosphomevalonate kinase (Streptococcus pneumoniae D39). The test can be described thus: S. pneumoniae PMK inhibitors, primary screen, biochemical, mevalonate pathway, pilot trial included (AID 539).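 Further: 0% = full reaction with DMSO carrier and 100% = background rate without enzyme reaction.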 The following applies: purified PMK, PK/LDH-coupled NADH absorbance 340 nm, at 10 µM, stronger effect = higher value.
Where [1] appears, read: measured here: pilot screen replicates.

Among all 65,000 compounds or so, about 320 (0.49%) were called active.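 How the source made its calls: active means top-ranked compounds by inhibition in the single 10 µM screen, taking a fixed number of the strongest; inactive means the rest, inconclusive results apart.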 Shown is part of a subset that was picked to be rich in actives.

What is called inhibition is the relative decrease from the control value, in per cent. Consider `COc1ccc(OC)c2[nH]c(=O)c(CCNC(=O)C(C)(C)C)cc12`, for which the inhibition was 7% (inactive). With `CC(=O)N1CCN(C(=O)Nc2cccc(C(F)(F)F)c2)CC1`, the inhibition was 17% (inactive). As to `COc1ccc(OC)c2c1sc(=NC(=O)CN1C(=O)CCC1=O)n2C`, the inhibition was 12% (inactive).

On to `C=CCn1c(C)cc(C(=O)CN2C(=O)c3ccccc3C2=O)c1C`, for which the inhibition was 13% (inactive). With `CC(C)C(NC(=O)c1cccc(S(=O)(=O)N2CCOCC2)c1)C(=O)NCCc1ccccn1` (stereo unspecified), the inhibition is 11% (inactive). For the compound `Cc1ccc(S(=O)(=O)N2CCC(N3CCCCCC3)CC2)cc1`, the inhibition is 0% (inactive). For the compound `O=C(NCCCN1CCCCCC1)C1CC(=O)N(C2CCCC2)C1` (stereo unspecified), the inhibition is 12% (inactive). On to `COc1cc(OC)cc(C(=O)Nc2ncc3c(n2)CC(C)(C)CC3=O)c1`, for which the inhibition was 11% (inactive). With `CCN(CC)S(=O)(=O)c1cccc(C(=O)NCC(=O)OCC(=O)NCc2ccccc2)c1`, the inhibition was 0% (inactive). Regarding `N#Cc1ccccc1-n1c(N)c(C(=O)N2CCCC2)sc1=S`, the inhibition is 4% (inactive).

Take `Cc1nn2c3cc(N4CCOCC4)ccc3nc2c2ccccc12`: the inhibition is 0% (inactive). `CC(C)C(c1nnnn1Cc1ccccc1)N1CCC(C(N)=O)CC1` (stereo unspecified): the inhibition was 10% (inactive). For `COC(=O)CCSc1nccn1Cc1ccccc1`, the inhibition was 0% (inactive). In the case of `CC(=O)C1C(c2ccc(Cl)cc2)NC(=O)NC1(O)C(F)(F)F` (stereo unspecified), the inhibition is 7% (inactive). `O=C(Nc1cccc2c1CCCC2)C1CCN(C(=O)NC2CCCCC2)CC1`: the inhibition is 13% (inactive).

As for `COc1ccc(N(CC(=O)NC2CCCCCCC2)S(=O)(=O)c2c(C)nn(C)c2C)cc1`, the inhibition is 10% (inactive). In the case of `COc1cc(C2C(C(=O)c3sc(C)nc3C)=C(O)C(=O)N2CCN(C)C)cc(OC)c1OC` (stereo unspecified), the inhibition was 17% (inactive). As for `CC(C)N(C(=O)Cn1c(SCC(=O)N2CCN(c3ccccc3)CC2)nc2ccccc21)C(C)C`, the inhibition was 4% (inactive). As to `Nc1c(C(=O)NCc2ccccc2)nnn1Cc1cccc(Cl)c1`, the inhibition is 0% (inactive). On to `Cc1cccc(NC(=O)c2ccc3ccccc3n2)n1`, for which the inhibition was 0% (inactive). For the same compound, under setting [1], the inhibition stood at 0.5%. As for `CCOc1ccc(CNC(=O)C2CC(=O)N(C3CCCC3)C2)cc1OC` (stereo unspecified), the inhibition was 8% (inactive). For `Cc1ccc(S(=O)(=O)N2CCOCC2)cc1C(=O)NCc1ccc(F)cc1`, the inhibition was 8% (inactive). The same measure, in the same setting: to `Cc1cc(NC(=O)c2cccc(N3C(=O)CCC3=O)c2)no1` belongs 11% (inactive). `C#CCN1CC(C)/C(=N/O)CC1C` (stereo unspecified): the inhibition is 7% (inactive). Still for that read-out and setting: to `CCC(CC)C(=O)Nc1cccc(C(=O)N2CCCC2)c1` belongs 4% (inactive); to `COC(=O)c1cc(OC)c(OC)cc1NC(=O)C1CCCO1` (stereo unspecified), 12% (inactive); to `Cc1ccsc1C(=O)OCC(=O)c1cc(C)n(CC2CCCO2)c1C` (stereo unspecified), 17% (inactive). With `CC(C)CCn1c(CN(C)Cc2ccccc2)nc2c1c(=O)n(C)c(=O)n2C`, the inhibition was 12% (inactive). With `CCc1nnc(NC(=O)c2cccs2)s1`, the inhibition was 35% (active).

Regarding `CCOC(=O)c1[nH]c2ccc(OC)cc2c1NC(=O)CCN1CCN(Cc2ccccc2)CC1`, the inhibition is 6% (inactive). As for `O=C(c1ccco1)N1CCN(C(=O)C2CC(c3ccc(Cl)c(Cl)c3)=NO2)CC1` (stereo unspecified), the inhibition is 10% (inactive).

Consider `O=C(Nc1ccc(S(=O)(=O)N2CCCC2)cc1Cl)C1=COCCO1`, for which the inhibition is 14% (inactive). As for `Cc1ccc(C)n1C(Cc1ccccc1)C(=O)O` (stereo unspecified), the inhibition is 7% (inactive). The same measure, in the same setting: under `Cc1ccc(-c2ccc(=O)n(CC(=O)NCCCN3CCCCC3)n2)cc1` stands 18% (inactive); under `CCc1nnc(NC(=O)CSc2nc3c(c(=O)n2-c2ccccc2OC)SCC3)s1`, 0% (inactive). On the same count and under the same terms, under `Fc1c(F)c(C(F)(F)F)c(F)c(F)c1N1CCN(c2ccc3nnc(C(F)(F)F)n3n2)CC1` stands 0% (inactive); under `O=C1c2ccccc2C(=O)N1c1ccccc1S(=O)C(F)(F)F` (stereo unspecified), 12% (inactive); under `CCc1nnc(NC(=O)CSc2nnc(COc3ccc(C#N)cc3)n2-c2ccccc2)s1`, 4% (inactive). Regarding `CCOC(=O)c1nnn(-c2nc(OC)nc(N(C)C)n2)c1-c1ccccc1`, the inhibition is 17% (inactive). For `OCc1nc(CO)n(Cc2ccccc2)n1`, the inhibition is 14% (inactive). This compound gave an inhibition under setting [1] of 1%.

For `COc1ccc(S(=O)(=O)N2CCC(C(=O)N3CCOCC3)CC2)cc1OC`, the inhibition was 8% (inactive). On to `O=C1CSC(=O)N1CCOCCN1C(=O)CSC1=O`, for which the inhibition is 8% (inactive).

As to `O=C(NC1CCN(Cc2ccccc2)CC1)c1ccccc1F`, the inhibition was 0% (inactive). For `Cc1ccccc1C(=O)Nc1cccc(-c2nnc(SCC(=O)O)n2C)c1`, the inhibition is 7% (inactive). Turning to `COCCN(CC(=O)Nc1ccccc1C)S(=O)(=O)c1ccc(S(=O)(=O)N2CCCC2)cc1`, the inhibition was 10% (inactive). Under setting [1], this compound had an inhibition of 2.5%. On to `CCC1CCCCN1CCCNC(=O)Cn1nc(-c2ccccc2)ccc1=O` (stereo unspecified), for which the inhibition was 26% (active). With `CCOC(=O)CSC1=C(C#N)C(c2sccc2C)CC(=O)N1` (stereo unspecified), the inhibition was 6% (inactive). `COc1ccccc1NC(=O)CN1CCN(S(=O)(=O)c2ccc(Br)cc2)CC1`: the inhibition is 5% (inactive).

Take `COc1ccccc1NC(=O)C1=C(C)Nc2ncnn2C1c1ccc(C)o1` (stereo unspecified): the inhibition is 3% (inactive). Also, the inhibition under setting [1] is 2.5%. As to `C1=C(CCNc2ncnc3c2cnn3-c2ccccc2)CCCC1`, the inhibition is 8% (inactive). For the same compound, under setting [1], the inhibition is 0.5%.

Consider `COC(=O)c1ccc(Oc2nc(Nc3ccc(F)cc3)nc(N3CCCC3)n2)cc1`, for which the inhibition is 4% (inactive). On to `COc1ccc(C2C(C(=O)Nc3ccccc3OC)=C(C)Nc3nnnn32)c(OC)c1` (stereo unspecified), for which the inhibition was 8% (inactive).

Take `Cc1ccccc1-n1nnc2c(=O)oc3ccccc3c21`: the inhibition was 10% (inactive). Moreover, under setting [1], the inhibition came out at 4%. As for `O=S(=O)(O)CCN1CCOCC1`, the inhibition was 13% (inactive). Regarding `CCCN(c1ccc(C(C)C)cc1)S(=O)(=O)c1c(C)[nH]c(=O)[nH]c1=O`, the inhibition was 8% (inactive). As to `CNC(=O)c1c(NC(=O)c2ccc(S(=O)(=O)N3CCOCC3)cc2)sc2c1CCC2`, the inhibition is 7% (inactive). As for `Cc1ccc(C)c(NC(=O)C2CCCN2C(=O)OC(C)(C)C)c1` (stereo unspecified), the inhibition is 0% (inactive). Still for that read-out and setting: to `Fc1ccc2nc(Nc3nc4c(s3)CCCC4)sc2c1` belongs 8% (inactive); to `CCCc1nnc(NC(=O)CN2C(=O)c3ccccc3S2(=O)=O)s1`, 4% (inactive); to `CCC(=O)c1ccc(OCC(O)CN2CCN(c3cccc(C(F)(F)F)c3)CC2)cc1` (stereo unspecified), 0% (inactive). Regarding `c1cnc(NC2C3CC4CC(C3)CC2C4)nc1` (stereo unspecified), the inhibition was 7% (inactive). As to `CCOC(=O)N1CCC(NC(=O)COc2cc(=O)n(C)c3ccccc23)CC1`, the inhibition is 7% (inactive).

Regarding `Cn1c(SCC(=O)Nc2cccc(O)c2)nnc1-c1ccc(S(=O)(=O)N2CCOCC2)cc1`, the inhibition is 0% (inactive). Same read-out and setting: to `CCOCCCN1C(=O)CN(C2CCCCC2)C(=O)C1c1ccc(OCC)c(OC)c1` (stereo unspecified) belongs 29% (active). For `COc1ccc(NC(=O)C2CCCN(S(=O)(=O)c3cccc4cccnc34)C2)cc1` (stereo unspecified), the inhibition was 8% (inactive). In the case of `Cn1c(=O)oc2cc(S(=O)(=O)N3CCC(C(=O)Nc4ccc(OC(F)(F)F)cc4)CC3)ccc21`, the inhibition was 14% (inactive). Under setting [1], this compound had an inhibition of 2%.

Turning to `CCN(CC)S(=O)(=O)N1CCC(C(=O)NC(C)CCc2ccccc2)CC1` (stereo unspecified), the inhibition is 10% (inactive). For `CCOc1ccc2[nH]c(=O)c(CN(CCCO)C(C)=O)cc2c1`, the inhibition was 20% (inactive). On to `COC(=O)[C@H](Cc1ccccc1)NC(=O)Nc1ccc(S(N)(=O)=O)cc1`, for which the inhibition is 10% (inactive). `COC(=O)[C@H](C(C)C)n1c(C)c(C(C)=O)c(C(C)=O)c1C`: the inhibition was 20% (inactive). `COc1ccc2[nH]c3ccc(OC)cc3c2c1`: the inhibition was 6% (inactive). Turning to `COc1ccc(C(c2nnnn2C2CCCCC2)N2CCN(c3ccccc3F)CC2)cc1` (stereo unspecified), the inhibition is 3% (inactive).

As for `CCc1nnc(NC(=O)CCC(=O)O)s1`, the inhibition was 0% (inactive). For `CCOc1ccc(CNC(=O)C2CCC(=O)N2C2CCCC2)cc1OC` (stereo unspecified), the inhibition is 11% (inactive). With `COCCNC(=O)C(C#N)c1nc2ccccc2nc1N1CCN(Cc2ccc3c(c2)OCO3)CC1` (stereo unspecified), the inhibition was 2% (inactive). Take `COc1ccc(-n2c(SCC(=O)OC(C)C)nnc2-c2ccccn2)cc1`: the inhibition was 8% (inactive). Regarding `CCOC(=O)C1CCN(C(=O)C2CCN(S(=O)(=O)c3c(C)noc3C)CC2)CC1`, the inhibition was 11% (inactive). Turning to `Cc1cc(NC(=O)Cn2nc(C(F)(F)F)c3c2CCCC3)no1`, the inhibition is 3% (inactive). With `CC1CCc2c(sc(NC(=O)c3ccc(Cn4cc(Br)cn4)o3)c2C(N)=O)C1` (stereo unspecified), the inhibition is 0% (inactive).

For `Cc1ccccc1Cn1c(=O)[nH]c2ccccc21`, the inhibition is 15% (inactive). Consider `CCOC(=O)c1cccc(NC(=O)CN(c2ccc(C)cc2)S(=O)(=O)c2c(C)noc2C)c1`, for which the inhibition is 13% (inactive). As to `N=c1c2c3c(sc2ncn1N)CCCCC3`, the inhibition is 17% (inactive). Consider `CCOC(=O)N1CCC(NC(=O)CCc2cn(C)c3ccccc23)CC1`, for which the inhibition is 30% (active). `Cc1ccc(C(=O)NC2CC(C)(C)NC(C)(C)C2)c(C)c1`: the inhibition is 1% (inactive). As to `CCC1CCCCN1CCNC(=O)c1[nH]c(C)c(C(C)=O)c1C` (stereo unspecified), the inhibition was 1% (inactive). `c1ccc(CCN2CN=C(Nc3nc4ccccc4o3)NC2)cc1`: the inhibition was 7% (inactive). Still for that read-out and setting: to `Cn1c(=O)[nH]c(=O)c2c1nc(Br)n2CCCCSc1nc2ccccc2o1` belongs 8% (inactive); to `Cc1nc2nc[nH]n2c(=O)c1NC(=O)c1cccc(OCC(C)C)c1`, 12% (inactive). `CCOc1cc(CO)ccc1OCC(=O)N1CCCCC1`: the inhibition was 9% (inactive).

For `CCOC(=O)c1c(C)oc2ccc(OCC(=O)N(CC)CC)cc12`, the inhibition is 2% (inactive). Moreover, under setting [1], the inhibition amounted to 2.5%. `CCn1ncc(Br)c1C(=O)Nc1cc(C)ccc1F`: the inhibition was 6% (inactive).

Consider `NC(=O)C1CCN(C(=O)c2ccc(C(F)(F)F)cc2)CC1`, for which the inhibition was 12% (inactive). Turning to `COC(=O)CSc1nc(C2CC2)nc2ccccc12`, the inhibition is 15% (inactive). Still for that read-out and setting: to `O=C(Cn1nc(Cc2cccnc2)c2ccccc2c1=O)NCC1COc2ccccc2O1` (stereo unspecified) belongs 7% (inactive); to `Cn1c(SCC(=O)N2CCOCC2)nnc1-c1ccc(NC(=O)c2ccccc2F)cc1`, 40% (active); to `COc1ccccc1N1CCN(c2nc3ccccc3n3nnnc23)CC1`, 7% (inactive).

For the compound `Cn1c(=O)c2c(nc(N3CCCCCC3)n2CC(O)COc2ccc(Cl)cc2)n(C)c1=O` (stereo unspecified), the inhibition was 7% (inactive). As to `CC1CCCCC1NC(=O)CCS(=O)(=O)c1cccc2nonc12` (stereo unspecified), the inhibition is 0% (inactive).

(Values after PubChem BioAssay AID539 (SRMLSC, 2006).)
